From PubChem BioAssay AID1259354 (Paczesny and Yang Labs, IUPUI and University of Michigan, 2018)
Several values for one entry are separate records, joined by “and”; a condition that tells them apart may be missing. Identical values can stand only once. Among all 78,000 compounds or so, about 1,800 (2.3%) were called active. Not shown: some 27% with an inconclusive outcome. Cut-off read from the data, not from the text of the source: active = inhibition above about 30%; inconclusive = mostly about 10% to 28%; inactive = weaker than that. What follows is part of a selection rich in actives, with near analogues and random picks from the rest.

target: Interleukin-1 receptor-like 1 (Homo sapiens) (UniProt Q01638); test: blocks human ST2 binding to IL-33, primary screen, biochemical, AlphaLISA (AID 1259354); conditions: AlphaLISA ST2-Fc/biotin-IL-33 interaction, 1 h; at 17 µM, hits give high values
Sequence (Q01638 whole entry, looked up): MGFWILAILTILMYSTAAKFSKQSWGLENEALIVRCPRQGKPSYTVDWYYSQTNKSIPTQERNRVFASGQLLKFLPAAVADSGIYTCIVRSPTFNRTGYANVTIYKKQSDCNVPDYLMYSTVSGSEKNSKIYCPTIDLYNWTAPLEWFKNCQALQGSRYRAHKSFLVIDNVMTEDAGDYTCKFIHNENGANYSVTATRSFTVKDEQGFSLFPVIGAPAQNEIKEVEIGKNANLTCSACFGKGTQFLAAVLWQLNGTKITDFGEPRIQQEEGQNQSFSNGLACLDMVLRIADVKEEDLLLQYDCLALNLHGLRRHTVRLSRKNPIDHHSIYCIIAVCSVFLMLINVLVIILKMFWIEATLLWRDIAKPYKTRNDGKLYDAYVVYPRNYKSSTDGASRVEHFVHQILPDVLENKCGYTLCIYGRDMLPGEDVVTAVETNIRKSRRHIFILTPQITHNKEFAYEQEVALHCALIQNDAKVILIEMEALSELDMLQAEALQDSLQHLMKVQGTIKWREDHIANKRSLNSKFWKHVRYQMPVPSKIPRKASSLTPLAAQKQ

Row | Structure (SMILES) | inhibition
1 | N#Cc1nc(COc2ccc(Cl)cc2)oc1N1CCCC1 | 73% (active)
2 | CC(c1cccs1)N(C)Cc1ccc(C#CC(C)(C)O)s1 (stereo unspecified) | inactive
3 | Cc1cccc(C)c1NC(=O)c1ccc(F)cc1 | inactive
4 | COc1ccc(N2CCN(Cc3nc4c(c(=O)[nH]c(=O)n4C)n3CCCO)CC2)cc1 | inactive
5 | CC(C)NC(=O)c1cc2cc3ccc(Cl)cc3nc2o1 | inactive
6 | COc1ccc(-c2cccc(-n3cccn3)c2)cc1C(N)=O | inactive
7 | CCN(CC)C(=O)Cn1cnc2sc(C(=O)Nc3cccc(C(F)(F)F)c3)c(C)c2c1=O | inactive
8 | Fc1cccc(Cl)c1C1CC(c2ccccc2)Nc2ncnn21 (stereo unspecified) | inactive
9 | CCc1ccc(NC(=O)c2ccc(CN3CCOCC3)cc2)cc1 | inactive
10 | O=C(Nc1ccc2c(c1)OCCO2)c1cc2cc3ccc(Cl)cc3nc2o1 | 47% (active)
11 | O=C1NN=C(c2ccccc2)/C1=C/c1ccc(-c2ccc(Cl)cc2)o1 | 49% (active)
12 | O=c1/c(=C/c2cccc([N+](=O)[O-])c2)sc2n1CN(c1cccc(C(F)(F)F)c1)CN=2 | inactive
13 | Cc1ccnc(CC(C)N(C)C(=O)c2cc(CC(C)C)no2)c1 (stereo unspecified) | inactive
14 | O=C(Nc1cccc(-c2cccc(Cl)c2)c1)C1CCN(C(=O)c2ccccc2)CC1 | inactive
15 | Cc1ccncc1C(=O)N1CCC(=O)N(CC2CC2)C(C(C)C)C1 (stereo unspecified) | inactive
16 | N#Cc1c(N2CCCCCC2)ncc2cc3ccccc3nc12 | 37% (active)
17 | CCc1c(-c2ccccc2)nc2ccccc2c1C(=O)NCC1CCCO1 (stereo unspecified) | inactive
18 | O=C1CC(c2ccccc2)=NN1c1ccc([N+](=O)[O-])cc1 | 43% (active)
19 | Cc1csc(SCC(=O)N2CCC(c3cc(C(C)C)n[nH]3)CC2)n1 | inactive
20 | N#Cc1c(-c2ccccc2)cc(-c2ccccc2)nc1SCC(=O)O | inactive
21 | Cc1cccc(NC(=O)c2ccc([N+](=O)[O-])o2)c1 | 42% (active)
22 | O=C(c1cscn1)N1CCCC(CCc2ccccc2C(F)(F)F)C1 (stereo unspecified) | inactive

Row | Structure (SMILES) | inhibition
23 | Cc1ccc(N2NC(=O)/C(=C/c3cccc([N+](=O)[O-])c3)C2=O)cc1Cl | inactive
24 | COc1ccc2nc(NC(=O)Cc3c(C(=O)O)n(C)c4ccccc34)sc2c1 | inactive
25 | O=C1C(Nc2ccc(Br)cc2)=CC(=NS(=O)(=O)c2cccs2)c2ccccc21 | 79% (active)
26 | CCCCNC(=O)CNC(=O)Cn1ccc2ccccc2c1=O | inactive
27 | O=c1c2c(nc(SCc3ccc(Cl)cc3)n1-c1ccccc1)CCS2 | 36% (active)
28 | CC(C)(C)NS(=O)(=O)c1ccc2c(c1)C(=O)c1cc(S(=O)(=O)NC(C)(C)C)ccc1-2 | inactive
29 | COc1ccc(N2CN=c3s/c(=C/c4ccc([N+](=O)[O-])cc4)c(=O)n3C2)cc1 | inactive
30 | O=C(Nc1cccc([N+](=O)[O-])c1)c1cccc(Cl)c1Cl | inactive
31 | Fc1ccc(C=Nc2c(-c3ccco3)nc3ccccn23)cc1 | 49% (active)
32 | COc1ccc(N2CCN(Cc3ccc(Br)s3)CC2)cc1 | 39% (active)
33 | CN(C)CC1(O)CCCN(C(=O)c2ccc(-n3ccnc3)cc2)CC1 (stereo unspecified) | inactive
34 | COCc1cc(CNC(=O)c2csc3c2CCCC3)[nH]n1 | inactive
35 | CC(=O)C1=C(C)OC(N)=C(C#N)C1c1ccccc1 (stereo unspecified) | inactive
36 | O=C(c1cccc(-c2ncc[nH]2)c1)N1Cc2cnn(CCO)c2C1 | inactive
37 | COc1ccc(/C=C2\C(=O)N(c3ccc(Cl)c(C(=O)O)c3)N=C2C)cc1Br | 72% (active)
38 | N#C/C(=C\c1cccc(F)c1)c1nc(-c2ccc3c(c2)OCO3)cs1 | inactive
39 | CC1CCN(c2ccc(C(=O)O)cc2[N+](=O)[O-])CC1 | inactive
40 | CC1CC(C)CN(C2CC(=O)N(c3ccc(Br)cc3Br)C2=O)C1 (stereo unspecified) | inactive
41 | Cc1cc(C)c2c(CC(=O)NCc3cccnc3N3CCOCC3)coc2c1 | inactive
42 | CCOc1ccc(NS(=O)(=O)c2ccc(NC(=O)c3ccccc3Br)cc2)cc1 | inactive
43 | Cn1c(=O)c2c(SCC(=O)NC3CCCC3)nc(-c3ccc(F)cc3)nc2n(C)c1=O | inactive
44 | COc1ccc(-c2csc(/C(C#N)=C\c3cccnc3)n2)cc1 | 31% (active)

Row | Structure (SMILES) | inhibition
45 | COc1ccc(N=Cc2c(O)n(-c3ccccc3C)c(=O)c3ccccc23)cc1 | 48% (active)
46 | CC(C)c1ccc(-c2nc(N3CCCCC3)nc3n[nH]c(N)c23)cc1 | inactive
47 | Cc1nn(C(=O)c2cccs2)c(C)c1Sc1ccccc1 | inactive
48 | Cc1nn(C(=O)c2cccnc2)c(C)c1Sc1ccc(Cl)cc1 | inactive
49 | O=C(CCN1C(=O)c2ccccc2C1=O)Nc1cccc(C(F)(F)F)c1 | inactive
50 | Cc1nn(-c2ccccn2)c2c1C(=O)/C(=C/Nc1cccc(C(F)(F)F)c1)CC2 | 35% (active)
51 | COc1ccc(-c2cnc(N)cn2)cc1C | inactive
52 | C/C(=C/c1nsc(Nc2ccc(Cl)cc2)n1)NC1CC(C)(C)NC(C)(C)C1 | inactive
53 | CC1(c2ccccc2NC(=O)c2ccc([N+](=O)[O-])cc2)CC1 | 30% (active)
54 | Cc1ccccc1-c1cc(O)c2c(c1)CN(C(=O)C1C=CCN1)CCO2 (stereo unspecified) | inactive
55 | O=C(CN1CCCCC1)N1c2ccccc2Sc2ccc(C(F)(F)F)cc21 | inactive
56 | CCOC(=O)c1c(C)[nH]c(C(=O)NC(C)c2cnn(-c3ccccc3C)c2C)c1C (stereo unspecified) | inactive
57 | COc1ccccc1C(=O)Nc1ccc2c(c1)NC(=O)CC2c1ncc[nH]1 (stereo unspecified) | inactive
58 | N=C1S/C(=C\c2ccc(N3CCOCC3)cc2)C(=O)N1c1ccccc1Cl | 31% (active)
59 | CC(=O)Nc1ncc2c(n1)CC(c1ccc(F)cc1)CC2=O (stereo unspecified) | inactive
60 | COc1ccc(C2CC(c3ccc(C)cc3)Nc3ncnn32)cc1 (stereo unspecified) | inactive
61 | Clc1ccc(OCCN2CCCCCC2)cc1 | inactive
62 | CN(Cc1ccccc1)C(=O)CN(C)S(=O)(=O)c1ccc(Cl)cc1 | inactive
63 | CC(=O)c1ccc(NC(=O)CCC2CCCCC2)cc1 | inactive
64 | Cc1ccc(NC(=O)CNCC(C)c2ccccc2)c(C)c1 (stereo unspecified) | inactive
65 | Cc1c(CCC#N)c(-n2ccnc2)n2c(nc3ccccc32)c1C#N | inactive
66 | Cc1cccc(C(CC(=O)N2CCOCC2)c2ccccc2)c1O (stereo unspecified) | inactive

Row | Structure (SMILES) | inhibition
67 | Cc1ccc(N2NC(=O)/C(=C/c3ccc4c(c3)OCO4)C2=O)cc1Cl | inactive
68 | COCCNC(=O)C1C2C=CC3(CN(Cc4ccccc4Cl)C(=O)C13)O2 (stereo unspecified) | inactive
69 | c1ccc(CSc2ncc(C3NCCc4[nH]cnc43)cn2)cc1 (stereo unspecified) | inactive
70 | CCc1cccc(NS(=O)(=O)c2cc(Br)cc3c2N(C(C)=O)C(C)C3)c1 (stereo unspecified) | inactive
71 | Cc1ccc(NC(=O)c2ccc(Br)o2)c(C)c1 | inactive
72 | Cn1c(CC2CCNCC2)nnc1SCCOc1ccc(Cl)cc1 | inactive
73 | O=C(CCn1cnnn1)NCc1cnn2ccccc12 | 30% (active)
74 | N#Cc1c(SCC(=O)Nc2ccccn2)nsc1SCC(=O)Nc1ccccn1 | inactive
75 | O=C(CN1C(=O)CC(c2ccccc2)Sc2ccccc21)NCc1ccco1 (stereo unspecified) | inactive
76 | COc1ccc(C2C(C(=O)N3CCC(C)CC3)c3cc(OC)c(OC)cc3C(=O)N2C)cc1 (stereo unspecified) | inactive
77 | COCCn1ccnc1-c1[nH]cnc1-c1ccccc1 | inactive
78 | COc1ccc(C(=O)NC(Nc2ccccc2Cl)C(Cl)(Cl)Cl)cc1 (stereo unspecified) | inactive
79 | COc1ccc(-c2cc(C(F)(F)F)nc(NCc3cccnc3)n2)cc1 | inactive
80 | CCc1ccc(CNC(=O)c2cc3cc4ccc(OC)cc4nc3o2)cc1 | inactive
81 | Cc1cc(NCCN2CCCCCC2)n2c(nc3ccccc32)c1C#N | 45% (active)
82 | COc1cccc(N2CCN(S(=O)(=O)c3ccc4c(c3)c(=O)n(C)c(=O)n4C)CC2)c1 | inactive
83 | CCOc1ccc(-c2cc(C)n3nc(C(=O)OC)cc3n2)cc1 | inactive
84 | CCOc1ccc(S(=O)(=O)Nc2ccccc2F)c2cccnc12 | inactive
85 | Cc1ccc(N(C(=O)c2ccccc2Br)C2C=CS(=O)(=O)C2)cc1C (stereo unspecified) | inactive
86 | CCC(C(=O)NCc1ccccc1Cl)c1ccccc1 (stereo unspecified) | inactive
87 | CSc1ccccc1NC(=O)c1cc(-c2ccc(Br)cc2)on1 | inactive
88 | OCCNc1c(F)c(F)nc(N2CCOCC2)c1F | inactive

Row | Structure (SMILES) | inhibition
89 | Fc1cccc(CC2CN(Cc3cn[nH]c3-c3ccccc3)CCO2)c1 (stereo unspecified) | inactive
90 | N#C/C(=C\c1ccc(-c2cccc([N+](=O)[O-])c2)o1)C(=O)Nc1cccc(C(F)(F)F)c1 | 30% (active)
91 | C=CCn1c(-c2ccccc2)csc1=Nc1ccc(O)cc1 | 53% (active) and 41% (active)
92 | Cc1nn(C(=O)c2ccccc2)c(C)c1Sc1ccccc1 | inactive
93 | CCOc1ccc2[nH]c(C(=O)O)c(CCN)c2c1 | inactive
94 | CC1=C(C(N)=O)C(c2ccccc2Cl)n2ncnc2N1 (stereo unspecified) | inactive
95 | O=C(CCCc1ccccc1)NC1CCCCC1 | inactive
96 | CCOc1ccc(NC(=O)CSc2nc3c(c(=O)n2-c2ccccc2)SCC3)cc1 | inactive
97 | O=C1CC2(CCCCC2)Oc2ccc(OCC(=O)N3CCOCC3)cc21 | inactive
98 | Fc1cccc(N2N=C(/C=C/c3cccs3)CC2c2cccs2)c1 (stereo unspecified) | 32% (active)
99 | CCN(CC)S(=O)(=O)c1ccc(OC)c(NC(=O)c2cc(OC)c(OC)c(OC)c2)c1 | inactive
100 | Cc1ccc(NC(=O)CNCCOc2ccccc2)c(C)c1 | inactive
101 | COc1ccc(Nc2nc(Nc3ccc(OC)cc3)nc(N3CCNCC3)n2)cc1 | 31% (active)
102 | OCc1ccc(CN2CCC(n3cc(C4CCCCC4)nn3)CC2)o1 | inactive
103 | CS(=O)(=O)n1nnc2ccccc21 | inactive
104 | COc1ccc(NC(=O)Cn2cnc3scc(-c4ccccc4)c3c2=O)cc1Cl | inactive
105 | CSCc1nnc(NC(=O)c2ccc(S(=O)(=O)N3CCCc4ccccc43)cc2)o1 | inactive
106 | O=C(NC1CCCCCCC1)c1cccs1 | inactive
